According to the supplement of paper PMC6555819:

Test system: THRa homodimer (NR concentration 90 nM)
Assay: PBM binding z-score (relative to random genomic background probes); higher = stronger binding; sequences stand for … in GC…GCGATTGACAGCGTAGAATGAAGG
Procedure, shortened: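 Probes were double-stranded and carried 34-nt variable regions with direct-repeat seeds, single-nucleotide variants, half-site ablations and random human genomic background sequences, printed on custom Agilent 4×180K protein-binding microarrays. Arrays were incubated 1 h with ligand-free nuclear receptor dimers in PBS pH 7.4, 2% milk, 0.02% Triton X-100, 1 mM DTT, 0.2 mg/mL BSA and 0.4 mg/ml salmon testes DNA. Antibodies against each partner (one per run) detected binding, and scanned fluorescence was regression-normalized. Binding z-scores use the random background probes as reference.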

Row | Sequence | PBM binding z-score
1 | CCTGCTAGGTCATGGTCGGCTAATCTACAGTATG | 1.29
2 | TCATATAGGTAAAAGGTGAAAGCCGGTGTGGTAA | 8.19e-05
3 | CCTATTAGTTGACCATAAGCGCAACCGAAGCTCG | 0.809
4 | TCGAGTAGGTCACCAATGGGGCATTCAGCTTTCT | -0.0324
5 | CCTAGTTGGTCAGGAGGTCACACAACGGATATGA | 2.25
6 | ATATGTAGGTTACATCCGGGTCATTCCGGCTATG | 2.3
7 | TCTTGTAGATCAACAGGACGTTAAGAAAGATCGA | -0.626
8 | ACTAGCAGGCCAAGGGTCACACAAGATTAGTCCG | 0.442
9 | CCCGACAGGTGAGAAGGTAACTCAGCCTCGATTA | 0.474
10 | ATCTCTAGGTAAAAGTTCAGGGAATCCCGAGGAT | 0.461
11 | CCGACAGGGGCAGAAAGGTTACCATACCATCCGG | -0.126
12 | TGAATGAGGTAAAAGATCAGGGAACGTGGCGTCG | -0.2
13 | CGAACTAGGTCATTGACAGGACAGTGCATAGTAA | 0.816
14 | CCGACTGTGGCAGAAAGGTTACCATACCATCCGG | -0.0743
15 | TTACCAAGGTGAGCTGAGGTCTTTGATCCAACTC | 0.8
16 | TCTGCTAGGTCATTTGGTCAGCTAACGAGCTGCC | 0.658
17 | GGAACGAGGGCATAGTTGATAGCATCTGTCGACG | -0.185
18 | ACTCGCAGGCCAAGTTTGGGTCACTCAAACAAAG | 1.1
19 | CTCGAAAGGTCGTGCTCGGGTGAGTATACCAAAC | 0.478
20 | ATCTCTAGGTAACCAACTTCAGTGAATGCCGAAC | 0.878

Row | Sequence | PBM binding z-score
21 | CCTACTGGGCCACGAAAGGACATTGATTCAGTGA | 0.069
22 | TCTTGTAGATCAGCAGGTTAAGACAGCTGGCCAA | -0.416
23 | CGTCCAAGGTCAAGGCTAGGTCAGTGAAAGCATT | 3.29
24 | ATCTCTAGGTAAAGTTCGGTGAAAGATCGATAGA | 0.351
25 | GCTGCTAGGTCAGGTTGGACAGCTAACGGGTACG | 0.46
26 | CAGACTAGGTCACGAAAGGTCAAAGTCGAATGAC | 2.29
27 | ACTATTGGTTGAGACGAGGGCAACCGATAGGTTG | 0.731
28 | GCTGCTAGGTCAGGTTGCTCAGCTAACGGGTACG | 0.194
29 | AGAATGAGGTTATACGTAGATTAGGGAAGAAAGT | 0.694
30 | TCGAGTATGTTACCAATGGGGCATTCAGCTTTCT | -0.731
31 | ATATGTAGGTTATCGGGTAATTCAGTTTGCGCAT | 1.26
32 | CCAACTGGGCCATTCAGAGGTCATTGATCATATG | 1.3
33 | AGTCAAAGTTCACTAGGTAACGAAAGATTCAGCT | 0.1
34 | ATATGTAGGTTACACCCGGGTCATTCAGGCTATG | 2.45
35 | TCGCCTAGGTCAGATCGGGCCAGTATACGCTATA | 0.0988
36 | ACTAGATGGTCAGCTGAGGTCACACACAATTCGG | 5.1
37 | CATACAGAGTCAGCTAGGCCAGAGTAGGGACGGC | -0.18
38 | GCAACTGGGGCATCAGCAGGTTACCATAACTTAA | 0.19
39 | GTACCAACGTGAATAGGTCGTTGATGAGTAGGCG | -1.03
